# Sampled rows, rich in hits. Any-hit rate of the full collection: about 4.1%.
# MazEF act – activators of E. coli MazEF toxin-antitoxin RNase, primary screen, biochemical, fluorescence, uHTS. Endoribonuclease toxin MazF (Escherichia coli (strain K12)), P0AE70. FAM/BHQ RNA-DNA oligo cleavage fluorescence, 5 h. activation, % at 20 µM. 0.32% of 350,000 active; in the data active means activation above about 50%
# Target sequence (P0AE70 whole entry, looked up): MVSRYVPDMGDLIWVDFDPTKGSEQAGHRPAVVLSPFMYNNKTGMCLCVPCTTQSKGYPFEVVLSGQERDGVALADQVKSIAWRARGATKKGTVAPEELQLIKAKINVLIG
# BoNT A protease – BoNT/A light chain protease inhibitors, primary screen, biochemical, flow cytometry, MLPCN library; Botulinum neurotoxin type A light chain protease (Clostridium botulinum A str. ATCC 3502); AID 588499, 2011; 0.17% of 360,000 active; inhibition, % at 10 µM; multiplex microsphere protease substrate cleavage; further: plate controls were buffer without enzyme for full effect and enzyme alone for no effect
# Anthrax LF inh2 – Bacillus anthracis LF protease inhibitors, primary screen, biochemical, multiplex microsphere, MLPCN library; multiplex microsphere protease cleavage assay; inhibition, % at 10 µM; 0.12% of 360,000 active; AID 588501, 2011; further: plate controls were buffer without enzyme for full effect and enzyme alone for no effect
# Autofluor counter – compound fluorescence in toxin protease inhibitor counterscreen | compound autofluorescence counterscreen, microsphere flow cytometry; hits give high values | AID 624483 | 3.1% of 360,000 active | fluorescence intensity (test concentration not listed); in the data active means fluorescence intensity above about 16000; inconclusive means no clear call, values can overlap the other calls
# DUSP3 inh – VHR1 phosphatase inhibitors, primary screen, biochemical, absorbance, uHTS | Dual specificity protein phosphatase 3 (Homo sapiens), P51452 | 0.52% of 290,000 active | inhibition, % at 13.3 µM | recombinant VHR phosphatase, pNPP absorbance; in the data active means inhibition above about 50%
# Target sequence (P51452 whole entry, looked up): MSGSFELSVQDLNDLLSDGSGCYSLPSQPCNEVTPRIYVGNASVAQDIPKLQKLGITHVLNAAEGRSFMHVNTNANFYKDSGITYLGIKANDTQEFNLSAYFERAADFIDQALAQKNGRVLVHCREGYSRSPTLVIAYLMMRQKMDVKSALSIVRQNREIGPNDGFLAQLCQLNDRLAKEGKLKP
# BoNT F protease – BoNT/F light chain protease inhibitors, primary screen, biochemical, flow cytometry, MLPCN library; Botulinum neurotoxin type F light chain protease (Clostridium botulinum); Multiplex microsphere protease cleavage assay; inhibition, % at 10 µM; 0.22% of 360,000 active; AID 588497, 2011; in the data active means inhibition above about 35%, passing the limit was not always enough; inconclusive means no clear call, values can overlap the other calls; further: plate controls were buffer without enzyme for full effect and enzyme alone for no effect
# Starred values were filed as active, the others as inactive; i = inactive; ? = inconclusive; nt = no result given. Unless noted, no stated cut-off is given here; in the data, active means inhibition above about 30%; inconclusive means no clear call, values can overlap the other calls; inactive means below that.
SMILES,MazEF act,BoNT A protease,Anthrax LF inh2,Autofluor counter,DUSP3 inh,BoNT F protease
CC(C)C[C@@H](CN1CCC[C@@H]1CN1C(=S)NC[C@@H]1Cc1ccc(O)cc1)N1C[C@H](Cc2ccc(O)cc2)N(CCc2ccccc2)C1=S,nt,0,-5,4354,nt,-14
COc1ccc(-c2nc3c(Cl)cc(C(F)(F)F)cn3c2Cc2ccc(C)cc2)cc1OC,nt,0,-1,6191,nt,-5
O=C(NC1CCCC1)C(c1ccco1)N(Cc1ccccc1)C(=O)c1csnn1 (configuration not stated),-3,?,-1,20226*,10,-2
CCOc1cc(NC(=S)N2CCC(C(N)=O)CC2)c(C(=O)OC)cc1OCC,8,-1,-2,3347,12,-5
O=C(NCCC1CCCCN1S(=O)(=O)c1ccc(F)cc1)C(=O)NCc1ccccn1 (configuration not stated),1,6,-3,?,nt,3
COc1ccc([C@H]2C[C@H](n3cc(COC(=O)c4ccccc4)nn3)[C@@H](O)CN2C(=O)c2cccs2)cc1,-2,0,0,4111,nt,-7
O=C(Nc1ccc(NC(=O)C2CCCCC2)nc1)c1ccccn1,3,-1,-1,2572,57*,-2
O=C(NC1CCCC1)C1CCCN(S(=O)(=O)c2ccc(-n3cnnn3)cc2)C1 (configuration not stated),0,0,-5,4357,6,3
Cc1ccc(C(C(=O)NC(C)(C)C)N(CC2CCCO2)C(=O)Cn2nnc(-c3ccc(C)o3)n2)cc1 (configuration not stated),-1,?,0,16426*,0,1
O=C(c1cc2cc(F)ccc2[nH]1)N1CCC(Cc2ccccc2)CC1,-5,2,-14,3579,-8,-7
CCn1cc(/C=C/c2cc[n+](C)cc2)c2ccccc21,i,-9,4,7776,10,-2
COc1ccc(N2CC(C(=O)NCCc3ccc(OC)c(OC)c3)CC2=O)cc1 (configuration not stated),4,0,-4,22233*,22,-5
Cc1ccc(-n2nnnc2SCc2nc3sc(C)c(C)c3c(=O)[nH]2)cc1,68*,1,0,8852,1,-4
O=C(CSCc1ccc(Cl)cc1)N/N=C/c1ccc(OCC(=O)Nc2ccccc2)cc1,14,-1,4,3192,10,-12
O=C(c1ccc(=O)oc1)N1CCN(C(c2ccccc2)c2ccccc2)CC1,-3,?,-3,23517*,32,-4
Cn1c(C(=O)N2CCN(Cc3ccc4c(c3)OCO4)CC2)cc2sccc21,-1,-1,-4,16552*,-17,-1
COc1cc(-c2cn[nH]c2N)cc(OC)c1OC,1,?,1,21444*,12,-5
COCCn1c(SCC(=O)Nc2cccc(C(=O)OC)c2)nc2ccccc2c1=O,2,1,-2,16194*,8,-1
CCCCOC(=O)C1=C(C)Nc2ncnn2C1c1ccc(OC)c(OC)c1 (configuration not stated),-3,?,-1,21510*,22,-9
Cc1c(NC(=O)c2ccc(N(C)S(C)(=O)=O)cc2)c(=O)n(-c2ccccc2)n1C,2,-2,-5,6194,12,-15
CCn1c(SCC(=O)Nc2cc(C)on2)nnc1-c1ccc(S(=O)(=O)N2CCN(C)CC2)cc1,3,0,0,24027*,-10,1
CC(C)CC1Nc2ccc(C(=O)NCCCN3CCOCC3)cc2NC1=O (configuration not stated),9,1,6,3888,22,-23
C=CCOc1cccn2c(N(C)C(=O)c3ccncc3)c(CC)nc12,nt,0,-7,3036,nt,-8
CCOCC(=O)Nc1c(C(=O)Nc2ccc(OC)cc2OC)oc2ccccc12,-1,?,-1,24944*,-16,-1
COc1ccccc1S(=O)(=O)N(C)C[C@H]1OCc2cnnn2CCCC(=O)N([C@H](C)CO)C[C@@H]1C,10,-1,-2,5328,nt,-3
SMILES,MazEF act,BoNT A protease,Anthrax LF inh2,Autofluor counter,DUSP3 inh,BoNT F protease
COc1ccc(Cl)cc1N/C(N)=N/c1nc(CSc2ccc(C)cc2)cc(=O)[nH]1,-5,1,-1,23248*,20,-2
O=C(CC1SC2=NCCN2C1=O)Nc1ccc(Br)cc1 (configuration not stated),-4,-4,0,21829*,22,-2
Cc1ccc(S(N)(=O)=O)cc1NC(=O)c1ccc2c3c(cccc13)CC2,8,nt,nt,nt,57*,nt
O=S(=O)(Nc1ccccc1F)c1ccc2nsnc2c1,2,0,0,10528,8,-5
Cn1c(=O)n(C)c2cc(S(=O)(=O)N3CCOCC3)ccc21,7,?,0,20981*,4,-1
Cc1ccnc(NC(=O)CNC(=O)Cc2cccc3ccccc23)c1,-3,3,-1,4640,nt,?
Cc1cc(C)n2nc(SCC(=O)N3CCCC3)nc2n1,0,0,6,3743,nt,0
CC1(C)NC(=O)N(CC(O)CN2CCCCC2)C1=O (configuration not stated),-3,?,1,19639*,8,1
C=CCn1c(SCC(=O)Nc2ccc3c(c2)OCCO3)nnc1-c1ccco1,6,-1,-3,16334*,-1,1
CCCn1nnnc1NCc1cccc(Cl)c1,10,-2,6,4051,53*,12
Cn1nnnc1SCCNCc1ccc(Cl)cc1,-1,?,-2,17333*,21,-9
O=C(Nc1ccc2c(c1)OCO2)c1cnc2n(c1=O)CCS2,-5,1,-6,22821*,0,-6
C=CCN1C(=O)/C(=C2/Sc3ccc(OC)cc3N2CC)SC1=S,752*,-1,18,4070,18,?
Cc1cccn2c(/C=N/OCc3cccc(F)c3)c(-c3ccc(Cl)cc3)nc12,2,-2,-5,5032,6,-2
O=C(CCC1CC(=O)Nc2ccccc21)NCc1ccc(F)cc1 (configuration not stated),-5,2,1,18975*,14,3
Cc1cn([C@H]2C[C@H](O)[C@@H](CCC(=O)NCCN3CCCCC3)O2)c(=O)[nH]c1=O,-1,0,3,3520,nt,-6
Cc1cc(C)nc(N2N=C(C(C)(C)C)CC2=O)n1,2,?,2,23425*,-1,-2
CCC(C(=O)N1CCN(S(=O)(=O)c2ccc(F)cc2)CC1)c1ccccc1 (configuration not stated),11,0,-1,2957,nt,2
CCOc1ccc(C2C(C#N)=C(N)Oc3c2c(=O)oc2ccccc32)cc1 (configuration not stated),-2,?,-2,24671*,28,-6
COc1cccc(NC(=O)C(C#N)Cc2ccncc2)c1 (configuration not stated),1,6,1,19544*,-14,10
COc1ccc(N=C(C)C2C(=O)c3ccccc3C2=O)cc1,nt,-1,-7,4512,nt,3
COc1ccccc1NC(=O)CC1C(=O)NCCN1C(=O)Nc1ccccc1 (configuration not stated),0,3,3,21334*,6,5
